Bioassay records from PubChem BioAssay.
Tb PYK inh: inhibitors of Trypanosoma brucei pyruvate kinase; TbPYK enzyme, Kinase-Glo Plus ATP luminescence, 45 min; Potency, µM (highest dose often 76.8 µM), for the others: top-dose activity, negative = inhibition, usual class: inhibitors; hit rate 0.12% among 410,000; AID 624173; also: nearly all actives have a fitted effect of over 50% in size
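Assay buffer: 50 mM TEA pH 7.2, 100 mM KCl, 10 mM MgCl2, 0.05% BSA, 0.01% Tween-20. Pyruvate kinase from T. brucei plus substrate met compound, then ADP (130 uM final). Luminescence was read post 45 min RT.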
RE007 growth inh: less growth of the S. pombe RE007 Vpr strain | S. pombe RE007 Vpr strain, BacTiter-Glo ATP luminescence, 24 h | Potency, µM (series often up to 92.2 µM), inactives show top-dose activity change, negative = less growth, usual class: inhibitors | hit rate 0.21% among 360,000 | AID 651644; active = well fitted falling curve with a large enough effect; inconclusive = small, poorly fitted or top-dose-only effect; inactive = no such curve, though single readings can be large or run the other way; also: nearly all actives have a fitted effect of over 50% in size
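Fission yeast RE007 carrying one integrated HIV-1 vpr copy, seeded at OD 0.01 in PMG+AL medium with 23 nL pinned compound. Grown 24 h at 30 degrees; viability read by BacTiter-Glo luminescence after 5 min.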
LmPK inhibitor: blocks Leishmania mexicana pyruvate kinase activity. Q27686. purified LmPK, Kinase-Glo ATP luminescence, 1 h. Potency, µM (highest dose often 57.5 µM), for inactives: at the highest dose activity change, negative = inhibition, actives largely listed as inhibitors. hit rate 0.37% among 290,000. AID 1721
Target sequence (Q27686 whole entry, looked up): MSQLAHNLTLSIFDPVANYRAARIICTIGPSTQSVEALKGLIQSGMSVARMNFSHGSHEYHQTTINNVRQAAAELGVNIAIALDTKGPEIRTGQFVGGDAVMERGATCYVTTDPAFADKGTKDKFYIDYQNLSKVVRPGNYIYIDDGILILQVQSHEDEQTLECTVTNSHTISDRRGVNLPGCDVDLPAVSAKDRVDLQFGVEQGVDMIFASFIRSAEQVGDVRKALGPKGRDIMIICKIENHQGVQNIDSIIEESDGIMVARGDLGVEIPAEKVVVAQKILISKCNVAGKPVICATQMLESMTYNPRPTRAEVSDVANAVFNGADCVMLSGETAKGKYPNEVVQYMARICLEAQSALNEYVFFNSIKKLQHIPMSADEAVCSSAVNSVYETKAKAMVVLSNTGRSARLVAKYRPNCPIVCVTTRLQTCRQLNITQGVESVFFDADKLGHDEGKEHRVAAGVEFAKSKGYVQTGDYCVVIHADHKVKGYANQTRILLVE
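Kinase-Glo luminescence read after 1 h RT reaction of 0.1 nM LmPK with 0.5 mM PEP and 0.1 mM ADP. Activity scaled between uninhibited and enzyme-free controls.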
Sm TGR block: blocks Schistosoma mansoni thioredoxin glutathione reductase | purified TGR, DTNB reduction, TNB absorbance 405 nm | AID 485364 | Potency, µM (top dose mostly 114 µM), for inactives: at the highest dose activity change, negative = inhibition, most hits filed as inhibitors | hit rate 3% among 360,000; also: nearly all actives have a fitted effect of over 60% in size
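First, TGR (20 nM dispensed) and NADPH were mixed with compound. Second, a 15 min room-temperature incubation followed. Third, further NADPH and then DTNB were added to start the reaction. Finally, TNB absorbance was monitored kinetically.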
AMA1 RON2 block: disrupts binding of P. falciparum AMA1 to RON2. AlphaScreen AMA1-biotinylated RON2 peptide binding. Potency, µM (titrated, usually from 58.2 µM), inactives show top-dose activity change, negative = inhibition, actives largely listed as inhibitors. hit rate 0.2% among 360,000;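 also: 0% = vehicle wells and -100% = peptide control; nearly all actives have a fitted effect of over 45% in size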
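AMA1 (3D7) with his tag at 25 nM final met compounds first, then biotinylated RON2 peptide at 25 nM; detection used donor plus acceptor beads, 10 µg/mL apiece, read by AlphaScreen after 30 min at room temperature.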
Numbers without * were called inactive. Compounds with a hit are over-represented: about 3.2% of the library has one in this group of screens. Unless noted, calls follow the shape of the dose curve; as a rule, active = well fitted curve in the direction sought with a large enough effect; inconclusive = small, poorly fitted or top-dose-only effect, or another doubt; inactive = no such curve, though single readings can be large; an effect the other way counts as inactive or inconclusive. Unless noted, % is scaled to controls: 0 for no effect and ±100 for the full control effect; potency is read from the fitted curve at half-maximal effect.

CN1Cc2cccnc2N(C)Cc2cc(Cl)ccc21 was read as Tb PYK inh 1%, RE007 growth inh -26%, LmPK inhibitor 3%, Sm TGR block 7% and AMA1 RON2 block -26%.
For CCN(C(=O)C1CCN(S(=O)(=O)c2c(C)noc2/C=C/c2ccc(C)cc2)CC1)c1cccc(C)c1 the results were Tb PYK inh -5% and Sm TGR block 4%.
`O=S(=O)(Nc1nc2n(n1)C(c1ccccc1)C=C(c1ccc(Cl)cc1)N2)c1ccccc1` (centres undefined) gave Tb PYK inh -5% and Sm TGR block 45µM*.
For Cc1ccc(C(=O)Nc2ccc3c(c2)OCO3)cc1 the results were Tb PYK inh -17%, RE007 growth inh -13%, LmPK inhibitor 22µM*, Sm TGR block -2% and AMA1 RON2 block 17%.
`Cc1ccc(CN=Cc2[nH]c3ccc(Br)c(Cl)c3c2O)cc1` gave Tb PYK inh -3%, RE007 growth inh -11%, LmPK inhibitor 5%, Sm TGR block 45µM* and AMA1 RON2 block -2%.
COc1ccc2cc(C(c3nnnn3Cc3ccccc3)N3CCCCCC3)c(=O)[nH]c2c1 (centres undefined) was read as Tb PYK inh -2%, RE007 growth inh 2%, LmPK inhibitor 1%, Sm TGR block 20µM* and AMA1 RON2 block 9%.
COC(=O)CCc1c(COC(C)=O)[nH]c(C(=O)OCc2ccccc2)c1C was read as Tb PYK inh 3%, RE007 growth inh 16%, LmPK inhibitor 7%, Sm TGR block 3.5µM* and AMA1 RON2 block 10%.
Screening Cc1ccc(N2CCN(c3ncccc3[N+](=O)[O-])CC2)c(C)c1 returned Tb PYK inh 0%, RE007 growth inh 13%, LmPK inhibitor 2%, Sm TGR block 6% and AMA1 RON2 block 13µM*.
For CC(C)CNC(=O)COC(=O)c1c2c(nc3ccccc13)/C(=C\c1cccs1)CC2 the results were Tb PYK inh -8%, RE007 growth inh 5% and AMA1 RON2 block 12%.
For COc1cc(/C=C\C(=O)Nc2cc(=O)n(C)c(=O)n2C)cc(OC)c1OC the results were Tb PYK inh 4%, RE007 growth inh 0%, LmPK inhibitor -3%, Sm TGR block 3% and AMA1 RON2 block 12%.
Screening COc1ccccc1-n1c(-c2ccccc2)c[nH]c1=S returned Tb PYK inh inconclusive, RE007 growth inh 8%, LmPK inhibitor 11µM*, Sm TGR block -1% and AMA1 RON2 block 62%.
O=c1oc2ccccc2cc1-c1cn2cc(Cc3ccc(Cl)cc3)sc2n1 was read as Tb PYK inh 1% and Sm TGR block -10%.
Screening C/C(=N\Nc1cccc2ccccc12)c1c(O)n(Cc2ccccc2)c(=O)[nH]c1=O returned Tb PYK inh 5%, LmPK inhibitor 1%, Sm TGR block 13µM* and AMA1 RON2 block -11%.
Screening COc1cccc(N(CC(=O)NCCSCc2ccco2)S(=O)(=O)c2ccccc2)c1 returned Tb PYK inh -2%, RE007 growth inh 11%, LmPK inhibitor 2%, Sm TGR block inconclusive and AMA1 RON2 block -27%.
Screening Cc1ccc(O)c(-c2n[nH]c3c2C(c2ccccc2F)N(Cc2ccco2)C3=O)c1 (centres undefined) returned Tb PYK inh 5% and Sm TGR block 3%.
Cc1nn(-c2ccccc2)c2nc(-c3ccncc3)cc(C(=O)NCc3ccco3)c12 was read as Tb PYK inh -6%, RE007 growth inh -4%, LmPK inhibitor 5%, Sm TGR block 45µM* and AMA1 RON2 block 6%.
`COC(=O)c1c(-c2cccs2)csc1NC(=O)c1cc(OC)cc(OC)c1` gave Tb PYK inh -18% and Sm TGR block 7%.
Oc1ccc(NC(=S)Nc2ccc(F)cc2)cc1 was read as Tb PYK inh 3%, RE007 growth inh -6%, LmPK inhibitor -4%, Sm TGR block inconclusive and AMA1 RON2 block 14%.
`C=Cc1ccc(CSc2nc(-c3ccccc3Cl)nc3c2Cc2c(CO)cnc(C)c2O3)cc1` gave Tb PYK inh -10% and Sm TGR block -5%.
O=C(N/N=C/c1ccco1)c1[nH]ncc1Br was read as LmPK inhibitor -6% and Sm TGR block -14%.
